# Experimental data: PubChem BioAssay AID2599 (Sanford-Burnham Center for Chemical Genomics, 2010)
# The whole screen tested about 330,000 compounds, of which about 5,800 (1.8%) were called active.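 Rule for the calls: active = inhibition above about 50% at the single tested dose (limit read from the data); inactive = the rest.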 The list comes from a sample in which actives are over-represented; it also holds similar structures and randomly drawn compounds.
# Molecular target: Sentrin-specific protease 6 (Homo sapiens) (UniProt Q9GZR1)
# Sequence (Q9GZR1 628-1112 limits assumed): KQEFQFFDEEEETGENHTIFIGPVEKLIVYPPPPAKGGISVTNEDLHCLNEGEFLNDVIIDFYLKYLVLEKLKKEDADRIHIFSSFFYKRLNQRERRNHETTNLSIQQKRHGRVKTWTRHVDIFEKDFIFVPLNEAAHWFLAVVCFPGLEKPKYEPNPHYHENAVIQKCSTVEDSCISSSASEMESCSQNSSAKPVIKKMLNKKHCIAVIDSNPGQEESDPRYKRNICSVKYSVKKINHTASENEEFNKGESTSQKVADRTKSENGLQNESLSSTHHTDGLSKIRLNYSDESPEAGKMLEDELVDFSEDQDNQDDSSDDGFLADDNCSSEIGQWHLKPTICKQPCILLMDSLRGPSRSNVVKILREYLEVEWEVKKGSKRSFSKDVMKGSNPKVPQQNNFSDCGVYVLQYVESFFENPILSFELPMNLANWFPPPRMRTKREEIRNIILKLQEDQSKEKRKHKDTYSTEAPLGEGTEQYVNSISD
# Assay: SENP6 protease inhibitors, primary screen, biochemical, luminescence, uHTS (AID 2599);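 note: plate controls were DMSO wells with enzyme for no effect and DMSO wells lacking enzyme for full effect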
# Conditions: Recombinant SENP6 catalytic domain, aminoluciferin luminescence; at 10 µM; stronger effect = higher value
row,Structure (SMILES),inhibition
1,O=c1ccnc(Nc2ccc(Cl)cc2)[nH]1,-2.45% (inactive)
2,C=C1c2c(Cl)ccc(O)c2C(O)=C2C(=O)[C@]3(O)C(O)=C(C(N)=O)C(=O)[C@@H](N(C)C)[C@@H]3[C@@H](O)C12 (stereo partly specified),1.61% (inactive)
3,Cc1cc(C)c(S(=O)(=O)Nc2c(C)n(C)n(-c3ccccc3)c2=O)cc1[N+](=O)[O-],-1.02% (inactive)
4,CCCc1ccc(OCCNC(=O)c2ccccc2Br)cc1,14.6% (inactive)
5,O=C(N/N=C/c1ccc(Cl)c(Cl)c1)c1ccc2nc[nH]c2c1,-7.64% (inactive)
6,O=C(Nn1c(-c2ccc(Cl)cc2)nc2ccccc2c1=O)c1cccnc1Cl,1.41% (inactive)
7,CCc1cc(C(=O)Nc2nnc(C3CC3)s2)sc1C,-7.34% (inactive)
8,C=CCC1(C#N)C(=S)NC(C)=C(C(=O)OCC)C1c1ccccc1 (stereo unspecified),-0.11% (inactive)
9,C/C(=N\NC(=S)Nc1ccc(C)cc1)c1cc2ccccc2o1,-7.73% (inactive)
10,C/C(=N\NC(=O)CNC(=O)C(c1ccccc1)c1ccccc1)c1ccc(C)cc1,7.95% (inactive)
11,CCOC(=O)C(CC)Sc1ncnc2c1nnn2-c1ccc(F)cc1 (stereo unspecified),-3.73% (inactive)
12,COc1ccc(OC)c(C(=O)c2coc3ccc(OC)cc23)c1,-18.1% (inactive)
13,C=CCn1c(-c2ccc(Cl)cc2)ccc(C#N)c1=O,4.58% (inactive)
14,CCn1c(SCC(=O)Nc2ccc(Br)cc2)nc2sc3c(c2c1=O)CCN(C)C3,12.7% (inactive)
15,COc1cc(NC(=S)N2CCCC(C)C2)c(OC)cc1Cl (stereo unspecified),1.77% (inactive)
16,O=C(CCCN1C(=O)c2ccccc2C1=O)Oc1ccc(Cl)cc1,1.14% (inactive)
17,COc1ccccc1NC(=O)c1cc(Cl)nc2ccccc12,-4.88% (inactive)
18,COc1cc(C)nc(N2CCCC(C(=O)NCC(C)C)C2)n1 (stereo unspecified),-10.1% (inactive)
19,COc1ccc(C2C=C(c3ccc(Br)cc3)Nc3nc(NS(C)(=O)=O)nn32)cc1 (stereo unspecified),3.75% (inactive)
20,Cc1ccc2c(c1)N(CC(=O)N(Cc1ccccn1)Cc1ccco1)C(=O)C(C(C)C)O2 (stereo unspecified),-1.99% (inactive)
21,O=[N+]([O-])c1ccc2c(c1)Nc1nc3ccccc3nc1N2,-19% (inactive)
22,Clc1ccc(COn2c(-c3ccc(Cl)cc3Cl)nc3ncccc32)cc1,3.31% (inactive)
23,Cc1noc(/C=C/c2ccco2)c1S(=O)(=O)N1CCC(C(=O)N2CCc3ccccc32)CC1,-4.32% (inactive)
24,COc1ccc(/C=N/NC(=O)c2ccncc2)cc1CN1CCCc2ccccc21,-2.09% (inactive)

row,Structure (SMILES),inhibition
1,Cc1nnc2n1N=C(c1ccccc1)CS2,0.225% (inactive)
2,O=C(Nc1ccccc1)c1ccc2c(c1)OCO2,85.1% (active)
3,O=C1COc2ccc(S(=O)(=O)Nc3ccc(OC(F)(F)F)cc3)cc2N1,-6.08% (inactive)
4,O=C(COC(=O)c1c2c(nc3ccccc13)CCCC2)c1ccc(Br)s1,-21.7% (inactive)
5,Cc1ccc(-c2ccnc3nc(Sc4ncc(C(F)(F)F)cc4Cl)nn23)cc1,3.77% (inactive)
6,CN1CCN(c2ccc(NC(=O)c3ccc4c(c3)OCCO4)cc2Cl)CC1,3.53% (inactive)
7,COc1ccc(-n2nnnc2-c2nc3ccccc3s2)cc1,54.6% (active)
8,COc1ccc2cc(C(=O)C3CCCN(C(=O)c4sc(C)nc4C)C3)ccc2c1 (stereo unspecified),-16.8% (inactive)
9,Cc1cc(N=Nc2ccc3ccccc3c2)ccc1O,98% (active)
10,Oc1c(Br)cc(/C=N/NC(=S)NCC2CCCO2)cc1Br (stereo unspecified),-26.9% (inactive)
11,COCCN(CCOC)c1nc(N)c2c(N)nc3c(c2c1C#N)CC(=O)N3Cc1ccc(Cl)cc1,81.3% (active)
12,Cc1ccc(NC(=S)N(CCCN2CCCC2)Cc2cccn2Cc2ccc(Cl)cc2)cc1,-18% (inactive)
13,CN(CCO)c1ccc(/C=N/Nc2nncc3ccccc23)cc1,96.7% (active)
14,CCc1ccc(NC(=O)C(=O)NNC(=O)c2cccs2)cc1,85.8% (active)
15,CC(=O)C(CC(=O)N1CCCC1)C(=O)Nc1ccc(Cl)cc1 (stereo unspecified),-4.11% (inactive)
16,Cc1cccc2c(=O)n3c(nc12)CCCCC3,9.44% (inactive)
17,O=C(C(=O)N1CCc2ccccc2C1)c1c[nH]c2ccccc12,-7.83% (inactive)
18,COc1cc(SC)ccc1C(=O)Nc1nc(C)cs1,97.3% (active)
19,Cc1cccc(C(=O)OCC(=O)NCC(C)C)c1O,9.44% (inactive)
20,CCOC(=O)c1ccc(CS(=O)c2ccc(Cl)cc2)o1 (stereo unspecified),-6.19% (inactive)
21,Cc1c(Cl)cccc1NC(=O)CC1SC(=NCC2CCCO2)NC1=O (stereo unspecified),-0.542% (inactive)
22,O=C(Nc1ccccc1)c1ccc2c(c1)OCCCO2,86.7% (active)
23,COC(=O)c1ccccc1NC(=O)C1CCN(S(=O)(=O)c2cc(OC)ccc2OC)CC1,-0.874% (inactive)
24,COc1ccc2occ(C(=O)c3ccc(N=C(C)N(C)C)cc3)c2c1,62.1% (active)

row,Structure (SMILES),inhibition
1,O=C(O)C1OC(C(=O)O)C2C1C(F)(F)C2(F)F (stereo unspecified),-10.3% (inactive)
2,Nc1ccc(-c2nnc(-c3ccc(-c4ccccc4)cc3)o2)cc1,53.4% (active)
3,COc1ccccc1C(=O)Nn1cnnc1,-21.9% (inactive)
4,CCOC(=O)C1C(c2ccc(OC)c(OC)c2)c2c([nH][nH]c2=O)CC1(C)O (stereo unspecified),-17.3% (inactive)
5,COc1ccc(C(=O)Nc2cccc(NC(=O)c3ccc(OC)cc3OC)n2)c(OC)c1,-18% (inactive)
6,CC(C)C(=O)NCc1cc(-c2ccc(Cl)cc2)no1,-26.7% (inactive)
7,Cc1ccc(S(=O)(=O)N(c2cccc(C)c2)C2CCS(=O)(=O)C2)cc1 (stereo unspecified),7.06% (inactive)
8,Cc1cccc(OC(=O)c2sc3ncn(C)c(=O)c3c2C)c1,52.6% (active)
9,Cc1cccc(C2=N/C(=C/c3cccs3)C(=O)O2)c1,9.27% (inactive)
10,CCOC(=O)c1cccc(NC(=O)CCOc2ccccc2)c1,-8.69% (inactive)
11,CCOC(=O)c1sc(NC(=O)C2CSC3(C)CCC(=O)N23)nc1C (stereo unspecified),-17.8% (inactive)
12,N#Cc1ccccc1NC(=O)c1ccc2c(c1)OCO2,-12.5% (inactive)
13,Cc1cccc(NC(=O)COc2ccc(Br)cc2C)n1,69.2% (active)
14,COC1=C(N2CCOCC2)C(=O)c2ccccc2C1=O,44.9% (inactive)
15,COc1ccc(/C=C2/SC(=O)N(CCCCCC(=O)Nc3ccccc3C(=O)O)C2=S)cc1,63.7% (active)
16,CC1=C/C(=N\OS(=O)(=O)c2ccccc2)C=CC1=O,-4.19% (inactive)
17,CC(=O)Nc1ccc(S(=O)(=O)Nc2nc3n(n2)C(c2ccccc2)CC(=O)N3)cc1 (stereo unspecified),-18.6% (inactive)
18,Cc1c(C(=O)NNC(=O)c2ccncc2)oc2ccccc12,-3.56% (inactive)
19,N#Cc1ccc(C2N=C(c3ccccc3)NO2)cc1 (stereo unspecified),53% (active)
20,COc1ccc(C)cc1S(=O)(=O)Nc1cccc(Cl)c1Cl,-4.81% (inactive)
21,O=C(CN1CCN(S(=O)(=O)c2cccc(Cl)c2)CC1)N1CCCCC1,-12.8% (inactive)
22,Cc1cccc(/C(N)=N/OC(=O)c2ccccc2Cl)c1,86.2% (active)
23,CCOC(=O)/C(C#N)=C/c1ccc(N2CCCCC2)cc1,52.8% (active)
24,CC(=O)Nc1cccc(C(=O)OCC(=O)c2ccc3c(c2)OCO3)c1,83.6% (active)

row,Structure (SMILES),inhibition
1,Cc1nnc(Nc2ccccc2F)s1,8.06% (inactive)
2,COc1cccc(C(=O)Nc2nnc(S(=O)(=O)N3CCCCC3)s2)c1,0.355% (inactive)
3,CC1(C)CC(=O)C2=C(C1)NCN(CCCN1CCOCC1)C2,1.73% (inactive)
4,Cc1ccccc1C(OCCN(C)C)C1CCCCC1 (stereo unspecified),-10.8% (inactive)
5,CCCn1nnnc1NCc1ccc(OC)cc1,-1.58% (inactive)
6,C/C(=N/NC(=O)CCc1ccccc1)c1ccco1,12.1% (inactive)
7,CCN(CC)C(=O)CSc1ncnc2c1cnn2-c1ccccc1,22.4% (inactive)
8,CCCCCC(O)c1cccc(OCc2ccc3ccccc3n2)c1 (stereo unspecified),23% (inactive)
9,Cc1ccsc1C(=O)OCC(=O)c1cc(C)n(CC2CCCO2)c1C (stereo unspecified),97.8% (active)
10,CCOc1ccc(OCC)c(NC(=O)CSc2nnc(Cn3cnc4ccccc43)n2C)c1,3.46% (inactive)
11,O=C(NCCc1ccc(Cl)cc1)C1CCCN1C(=O)NCc1ccccc1 (stereo unspecified),19.7% (inactive)
12,CC(=O)Nc1ccc(/C=C/C(=O)c2ccccc2)cc1,-17% (inactive)
13,O=C(/C=C/Sc1ncn[nH]1)c1ccc(Cl)cc1,-14.2% (inactive)
14,Cc1ccc(S(=O)(=O)NCC(=O)N(CC(=O)NC2CCCCC2)Cc2ccco2)cc1,1.15% (inactive)
15,Cc1cccc(CSc2nc3c(c(=O)n2C)SCC3)c1,21.2% (inactive)
16,CC(=O)c1ccc(NC(=O)c2ccc3c(Cl)c4c(nc3c2)CCCC4)cc1,-20.3% (inactive)
17,CCCCN1C(N)=NC[C@@H]1CC1CCCCC1,-9.84% (inactive)
18,O=Cc1ccc(Oc2cccc(C(F)(F)F)c2)nc1,7.02% (inactive)
19,Cc1nn2c(NCCN(C)C)c3c(nc2c1-c1ccccc1)CCC3,-33.9% (inactive)
20,O=S(=O)(c1cnccc1N1CCN(/N=C/c2ccc(Br)cc2)CC1)N1CCCCC1,-13.3% (inactive)
21,CCC(NC(=O)c1cc(COc2ccc(F)c(F)c2)on1)c1ccncc1 (stereo unspecified),12.2% (inactive)
22,Cc1cccc(OCC(=O)Nc2ccc(C(=O)O)cc2NC(=O)COc2cccc(C)c2)c1,10.8% (inactive)
23,Cc1nn(CC(=O)Nc2ccc(F)cc2)c(=O)c2ccccc12,-16.4% (inactive)
24,Cc1cccc(NS(=O)(=O)c2ccc(C(=O)NCC(C)(C)N3CCOCC3)cc2)c1C,4.82% (inactive)
